How the values were obtained:
[1] = molecular target: MAP kinase-activated protein kinase 2 (Homo sapiens) (UniProt P49137); conditions: at 10 µM
[2] = molecular target: Serine/threonine-protein kinase MARK1 (Homo sapiens) (UniProt Q9P0L2); conditions: at 1 µM
[3] = molecular target: Serine/threonine-protein kinase MARK1 (Homo sapiens) (UniProt Q9P0L2); conditions: at 10 µM
[4] = molecular target: Dual specificity mitogen-activated protein kinase kinase 1 (Homo sapiens) (UniProt Q02750); conditions: at 10 µM
[5] = molecular target: Maternal embryonic leucine zipper kinase (Homo sapiens) (UniProt Q14680); conditions: at 1 µM
[6] = molecular target: Maternal embryonic leucine zipper kinase (Homo sapiens) (UniProt Q14680); conditions: at 10 µM
[7] = molecular target: Misshapen-like kinase 1 (Homo sapiens) (UniProt Q8N4C8); conditions: at 1 µM
[8] = molecular target: Misshapen-like kinase 1 (Homo sapiens) (UniProt Q8N4C8); conditions: at 10 µM
[9] = molecular target: T1, Dual specificity mitogen-activated protein kinase kinase 6 (Homo sapiens) (UniProt P52564); conditions: at 1 µM
T1 sequence (whole entry): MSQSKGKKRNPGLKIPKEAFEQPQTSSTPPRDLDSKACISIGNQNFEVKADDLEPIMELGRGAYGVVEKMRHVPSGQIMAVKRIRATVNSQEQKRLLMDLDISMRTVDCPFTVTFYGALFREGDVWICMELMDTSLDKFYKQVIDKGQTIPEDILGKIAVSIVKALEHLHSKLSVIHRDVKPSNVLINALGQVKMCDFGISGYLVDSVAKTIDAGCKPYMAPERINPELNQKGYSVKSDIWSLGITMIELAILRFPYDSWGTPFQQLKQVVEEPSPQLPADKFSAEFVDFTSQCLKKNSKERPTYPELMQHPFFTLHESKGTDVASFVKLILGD

[10] = molecular target: T1, Dual specificity mitogen-activated protein kinase kinase 6 (Homo sapiens); conditions: at 10 µM
[11] = molecular target: T2, Dual specificity mitogen-activated protein kinase kinase 7 (Homo sapiens) (UniProt O14733); conditions: at 1 µM
T2 sequence (whole entry): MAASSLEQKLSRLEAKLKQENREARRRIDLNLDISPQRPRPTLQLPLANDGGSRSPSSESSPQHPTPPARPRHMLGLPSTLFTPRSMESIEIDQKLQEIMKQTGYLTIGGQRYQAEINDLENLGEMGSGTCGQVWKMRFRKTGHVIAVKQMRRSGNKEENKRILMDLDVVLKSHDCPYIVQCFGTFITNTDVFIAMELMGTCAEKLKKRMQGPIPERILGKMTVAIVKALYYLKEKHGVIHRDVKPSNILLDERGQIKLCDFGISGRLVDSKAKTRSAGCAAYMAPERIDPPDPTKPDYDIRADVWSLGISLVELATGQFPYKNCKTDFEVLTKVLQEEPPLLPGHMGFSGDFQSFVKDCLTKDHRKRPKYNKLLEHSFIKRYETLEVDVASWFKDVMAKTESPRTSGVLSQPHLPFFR

[12] = molecular target: T2, Dual specificity mitogen-activated protein kinase kinase 7 (Homo sapiens); conditions: at 10 µM
[13] = molecular target: Myosin light chain kinase, smooth muscle (Homo sapiens) (UniProt Q15746); conditions: at 1 µM
[14] = molecular target: Myosin light chain kinase, smooth muscle (Homo sapiens) (UniProt Q15746); conditions: at 10 µM
[15] = molecular target: Mitogen-activated protein kinase kinase kinase 9 (Homo sapiens) (UniProt P80192); conditions: at 1 µM
[16] = molecular target: MAP kinase-activated protein kinase 3 (Homo sapiens) (UniProt Q16644); conditions: at 10 µM
[17] = molecular target: Mitogen-activated protein kinase kinase kinase 9 (Homo sapiens) (UniProt P80192); conditions: at 10 µM
[18] = molecular target: Serine/threonine-protein kinase MRCK alpha (Homo sapiens) (UniProt Q5VT25); conditions: at 10 µM
[19] = molecular target: Dual specificity mitogen-activated protein kinase kinase 1 (Homo sapiens) (UniProt Q02750); conditions: at 1 µM
[20] = molecular target: Serine/threonine-protein kinase MRCK alpha (Homo sapiens) (UniProt Q5VT25); conditions: at 1 µM

Sequence of Maternal embryonic leucine zipper kinase (Homo sapiens) (Q14680 whole entry, looked up): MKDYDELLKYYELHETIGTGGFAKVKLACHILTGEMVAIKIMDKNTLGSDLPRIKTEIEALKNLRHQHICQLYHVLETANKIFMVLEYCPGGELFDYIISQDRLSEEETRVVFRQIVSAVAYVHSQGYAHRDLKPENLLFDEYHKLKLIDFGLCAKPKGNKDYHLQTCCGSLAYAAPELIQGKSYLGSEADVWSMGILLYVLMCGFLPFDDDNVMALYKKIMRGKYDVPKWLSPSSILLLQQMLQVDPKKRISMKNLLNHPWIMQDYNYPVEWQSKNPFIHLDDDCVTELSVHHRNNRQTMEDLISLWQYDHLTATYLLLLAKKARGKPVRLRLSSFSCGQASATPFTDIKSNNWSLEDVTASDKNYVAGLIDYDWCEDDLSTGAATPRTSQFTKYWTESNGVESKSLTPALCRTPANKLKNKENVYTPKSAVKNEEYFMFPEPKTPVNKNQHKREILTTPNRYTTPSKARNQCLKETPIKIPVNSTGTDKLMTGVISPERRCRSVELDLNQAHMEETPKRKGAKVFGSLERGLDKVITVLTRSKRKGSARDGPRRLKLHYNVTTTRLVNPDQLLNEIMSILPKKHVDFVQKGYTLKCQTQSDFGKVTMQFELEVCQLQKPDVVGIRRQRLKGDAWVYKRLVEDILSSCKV
Sequence of MAP kinase-activated protein kinase 3 (Homo sapiens) (Q16644 whole entry, looked up): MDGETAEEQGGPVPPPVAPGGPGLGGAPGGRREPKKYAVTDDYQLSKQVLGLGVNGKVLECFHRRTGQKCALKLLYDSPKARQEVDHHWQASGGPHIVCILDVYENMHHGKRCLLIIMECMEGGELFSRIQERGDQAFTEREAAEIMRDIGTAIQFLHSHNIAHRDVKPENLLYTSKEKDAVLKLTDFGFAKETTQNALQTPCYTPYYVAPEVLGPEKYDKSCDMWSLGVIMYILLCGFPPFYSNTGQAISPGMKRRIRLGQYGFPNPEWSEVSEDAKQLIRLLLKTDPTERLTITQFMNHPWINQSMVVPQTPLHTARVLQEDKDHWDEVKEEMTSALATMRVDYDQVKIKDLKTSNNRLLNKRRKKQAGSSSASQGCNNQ
Sequence of Serine/threonine-protein kinase MARK1 (Homo sapiens) (Q9P0L2 whole entry, looked up): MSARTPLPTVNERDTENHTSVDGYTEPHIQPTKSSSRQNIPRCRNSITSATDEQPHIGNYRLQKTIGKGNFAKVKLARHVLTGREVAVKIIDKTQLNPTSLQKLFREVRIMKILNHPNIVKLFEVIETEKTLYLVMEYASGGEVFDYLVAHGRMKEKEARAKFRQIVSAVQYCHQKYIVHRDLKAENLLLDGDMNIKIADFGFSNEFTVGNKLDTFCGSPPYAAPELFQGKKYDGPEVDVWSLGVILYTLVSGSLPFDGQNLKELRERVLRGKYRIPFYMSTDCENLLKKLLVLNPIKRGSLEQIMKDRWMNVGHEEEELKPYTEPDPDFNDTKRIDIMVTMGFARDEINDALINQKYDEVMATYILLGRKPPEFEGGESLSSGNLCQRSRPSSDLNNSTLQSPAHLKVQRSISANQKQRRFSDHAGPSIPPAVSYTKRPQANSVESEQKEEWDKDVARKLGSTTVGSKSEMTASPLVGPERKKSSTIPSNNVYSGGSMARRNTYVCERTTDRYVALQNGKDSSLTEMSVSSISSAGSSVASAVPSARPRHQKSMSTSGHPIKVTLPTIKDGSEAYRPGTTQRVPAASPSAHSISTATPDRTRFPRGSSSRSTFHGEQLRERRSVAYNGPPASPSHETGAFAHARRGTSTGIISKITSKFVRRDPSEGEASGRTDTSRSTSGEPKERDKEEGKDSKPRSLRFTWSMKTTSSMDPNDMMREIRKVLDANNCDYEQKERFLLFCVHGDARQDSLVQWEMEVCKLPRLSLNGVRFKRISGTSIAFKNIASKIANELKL
Sequence of Misshapen-like kinase 1 (Homo sapiens) (Q8N4C8 whole entry, looked up): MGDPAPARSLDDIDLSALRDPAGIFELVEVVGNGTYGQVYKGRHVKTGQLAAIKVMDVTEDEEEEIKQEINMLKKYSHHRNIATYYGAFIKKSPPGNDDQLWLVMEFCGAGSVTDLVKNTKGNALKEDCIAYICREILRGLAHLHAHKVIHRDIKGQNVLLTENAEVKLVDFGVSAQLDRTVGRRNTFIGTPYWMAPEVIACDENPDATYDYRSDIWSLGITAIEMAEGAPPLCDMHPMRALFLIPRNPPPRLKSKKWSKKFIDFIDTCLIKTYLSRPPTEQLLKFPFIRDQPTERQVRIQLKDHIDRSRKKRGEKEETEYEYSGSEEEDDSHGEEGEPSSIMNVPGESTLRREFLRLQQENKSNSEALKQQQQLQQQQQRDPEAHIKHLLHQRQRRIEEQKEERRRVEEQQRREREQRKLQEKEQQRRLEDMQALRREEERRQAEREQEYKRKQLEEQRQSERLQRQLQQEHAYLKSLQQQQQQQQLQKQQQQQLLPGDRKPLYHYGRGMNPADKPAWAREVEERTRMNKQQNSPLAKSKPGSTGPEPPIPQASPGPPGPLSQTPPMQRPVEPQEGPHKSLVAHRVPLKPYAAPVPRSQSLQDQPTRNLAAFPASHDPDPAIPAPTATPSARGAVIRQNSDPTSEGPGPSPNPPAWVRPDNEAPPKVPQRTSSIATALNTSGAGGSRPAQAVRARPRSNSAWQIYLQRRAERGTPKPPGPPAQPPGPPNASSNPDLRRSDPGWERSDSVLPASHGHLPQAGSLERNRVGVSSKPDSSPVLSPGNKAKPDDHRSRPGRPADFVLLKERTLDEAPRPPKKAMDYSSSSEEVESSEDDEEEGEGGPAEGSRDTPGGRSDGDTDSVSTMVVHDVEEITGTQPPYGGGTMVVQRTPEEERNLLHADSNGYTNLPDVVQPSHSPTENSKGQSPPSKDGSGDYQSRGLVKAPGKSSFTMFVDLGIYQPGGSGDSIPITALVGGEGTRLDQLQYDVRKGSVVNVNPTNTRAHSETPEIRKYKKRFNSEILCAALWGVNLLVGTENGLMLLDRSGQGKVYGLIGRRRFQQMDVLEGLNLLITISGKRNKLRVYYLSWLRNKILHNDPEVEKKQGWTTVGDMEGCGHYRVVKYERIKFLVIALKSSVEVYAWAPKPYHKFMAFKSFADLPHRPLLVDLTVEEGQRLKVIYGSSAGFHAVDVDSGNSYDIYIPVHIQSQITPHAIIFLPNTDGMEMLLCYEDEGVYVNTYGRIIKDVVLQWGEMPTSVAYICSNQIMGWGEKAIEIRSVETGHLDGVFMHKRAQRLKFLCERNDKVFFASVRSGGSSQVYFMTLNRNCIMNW
Sequence of Serine/threonine-protein kinase MRCK alpha (Homo sapiens) (Q5VT25 whole entry): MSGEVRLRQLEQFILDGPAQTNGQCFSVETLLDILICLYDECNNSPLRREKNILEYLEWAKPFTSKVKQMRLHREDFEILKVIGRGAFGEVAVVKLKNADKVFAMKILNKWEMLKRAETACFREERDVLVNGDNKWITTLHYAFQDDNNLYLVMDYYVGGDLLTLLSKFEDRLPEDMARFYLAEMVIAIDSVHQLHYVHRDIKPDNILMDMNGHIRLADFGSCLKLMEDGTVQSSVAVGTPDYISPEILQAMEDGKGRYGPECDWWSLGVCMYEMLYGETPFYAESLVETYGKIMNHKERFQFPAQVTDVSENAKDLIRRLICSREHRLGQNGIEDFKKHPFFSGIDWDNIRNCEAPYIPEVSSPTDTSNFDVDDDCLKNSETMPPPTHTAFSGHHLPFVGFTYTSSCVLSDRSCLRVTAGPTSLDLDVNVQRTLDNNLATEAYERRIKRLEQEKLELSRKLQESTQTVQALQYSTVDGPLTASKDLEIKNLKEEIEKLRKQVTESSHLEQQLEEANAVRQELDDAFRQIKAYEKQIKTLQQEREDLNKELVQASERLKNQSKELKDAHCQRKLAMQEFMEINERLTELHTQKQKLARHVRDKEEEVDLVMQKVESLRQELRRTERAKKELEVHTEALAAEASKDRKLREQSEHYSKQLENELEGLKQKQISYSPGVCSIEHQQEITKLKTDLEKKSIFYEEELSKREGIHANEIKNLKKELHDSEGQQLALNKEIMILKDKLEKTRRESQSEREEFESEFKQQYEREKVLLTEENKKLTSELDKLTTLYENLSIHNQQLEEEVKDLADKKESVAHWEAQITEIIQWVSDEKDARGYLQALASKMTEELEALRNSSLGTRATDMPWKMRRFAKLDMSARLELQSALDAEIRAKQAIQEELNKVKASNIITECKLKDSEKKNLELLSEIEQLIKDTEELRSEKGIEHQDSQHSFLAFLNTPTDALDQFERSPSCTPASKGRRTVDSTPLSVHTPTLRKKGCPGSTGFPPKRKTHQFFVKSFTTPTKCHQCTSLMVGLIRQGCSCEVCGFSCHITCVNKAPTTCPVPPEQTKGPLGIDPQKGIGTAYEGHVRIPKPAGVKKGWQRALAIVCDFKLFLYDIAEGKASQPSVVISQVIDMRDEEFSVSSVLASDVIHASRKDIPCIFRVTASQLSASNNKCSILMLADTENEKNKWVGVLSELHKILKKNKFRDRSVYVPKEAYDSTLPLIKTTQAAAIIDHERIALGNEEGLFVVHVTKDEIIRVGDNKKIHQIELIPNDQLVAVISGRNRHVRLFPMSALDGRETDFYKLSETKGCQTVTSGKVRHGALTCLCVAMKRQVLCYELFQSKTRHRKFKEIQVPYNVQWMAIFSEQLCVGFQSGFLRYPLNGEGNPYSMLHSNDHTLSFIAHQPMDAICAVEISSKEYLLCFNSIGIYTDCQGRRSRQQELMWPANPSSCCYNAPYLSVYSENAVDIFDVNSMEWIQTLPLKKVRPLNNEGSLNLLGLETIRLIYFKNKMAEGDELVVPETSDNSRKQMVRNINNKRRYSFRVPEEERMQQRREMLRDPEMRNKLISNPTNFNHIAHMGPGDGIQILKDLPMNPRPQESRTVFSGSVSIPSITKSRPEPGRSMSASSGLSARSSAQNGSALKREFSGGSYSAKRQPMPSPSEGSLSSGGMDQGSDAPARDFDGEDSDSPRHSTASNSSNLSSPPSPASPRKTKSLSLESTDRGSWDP

Structure (SMILES) | residual activity [1] | residual activity [2] | residual activity [3] | residual activity [4] | residual activity [5] | residual activity [6] | residual activity [7] | residual activity [8] | residual activity [9] | residual activity [10] | residual activity [11] | residual activity [12] | residual activity [13] | residual activity [14] | residual activity [15] | residual activity [16] | residual activity [17] | residual activity [18] | residual activity [19] | residual activity [20]
Cc1cccc(-c2[nH]c(C(C)(C)C)nc2-c2ccc3c(c2)OCO3)n1 | 96% | 85% | 77% | 96% | 75% | 103% | 101% | 90% | 70% | 39% | 107% | 83% | 84% | 90% | 99% |  |  |  |  | 
Cc1cc2ncc(-c3ccccc3)nc2cc1C | 93% | 84% | 90% | 90% | 72% | 77% | 94% | 82% | 86% | 106% | 76% | 93% | 77% | 96% | 92% | 93% | 102% | 81% |  | 
O=C1NC(=O)/C(=C/c2ccc3c(c2)OC(F)(F)O3)S1 | 87% | 100% | 76% | 109% | 114% | 82% | 85% | 73% | 72% | 93% | 96% | 99% | 77% | 72% | 96% | 81% | 99% | 104% | 114% | 112%
N#CC(C#N)=C(N)/C(C#N)=C/c1ccc(O)cc1 | 87% | 89% | 75% |  | 70% | 78% | 89% | 88% | 91% | 99% | 94% |  | 68% | 85% | 99% |  | 97% | 76% |  | 90%
O=C1c2ccccc2-[n+]2ccc3c([nH]c4ccccc43)c21 | 98% | 80% | 77% | 110% | 85% | 67% | 99% | 87% | 109% | 92% | 91% | 97% | 95% | 79% | 91% | 89% | 83% | 86% | 97% | 100%
N#Cc1cnc2cnc(NCc3cccnc3)cc2c1Nc1ccc(F)c(Cl)c1 | 64% | -1% | -1% | 91% | 2% | 0% | 93% | 90% | 10% | 7% | 83% | 74% | 69% | 46% | 99% |  | 99% | 9% | 91% | 14%
O=C1Nc2cc(Br)ccc2/C1=C1/Nc2ccccc2/C1=N\O | 90% | 21% | 19% | 107% | 34% | 48% | 91% | 70% | 87% | 65% | 80% | 93% | 25% | 32% | 21% | 91% | 10% | 103% | 71% | 141%
COc1ccc(CNc2nc(N(CCO)CCO)nc3c2ncn3C(C)C)cc1 | 81% | 85% | 72% | 120% | 77% | 38% | 103% | 92% | 102% | 100% | 86% | 95% | 108% | 68% | 82% | 98% | 41% | 89% | 103% | 108%
O=C(O)c1ccc2c3c1cccc3c(=O)n1c3ccccc3nc21 | 95% | 81% | 35% | 97% | 91% | 53% |  | 5% | 92% | 64% | 87% | 46% | 88% | 35% | 33% | 106% | 5% | 115% | 94% | 107%
COc1ccc(OC)c2c(=S)c3ccccc3[nH]c12 |  | 87% | 74% | 110% | 102% | 84% | 108% | 94% | 112% | 96% | 81% | 90% | 132% | 71% |  | 89% | 89% | 93% | 114% | 119%
CN(C)CCCn1cc(C2=C(c3c[nH]c4ccccc34)C(=O)NC2=O)c2ccccc21 | 73% | 65% | 25% | 52% | 41% | 13% | 84% | 47% |  |  | 79% |  | 20% | 7% | 58% | 109% | 13% | 76% | 109% | 115%
C[C@@H](N)[C@H]1CC[C@H](C(=O)Nc2ccncc2)CC1 | 82% | 95% |  | 106% | 105% | 87% | 99% | 108% | 101% | 99% | 107% | 121% |  |  | 105% | 85% | 101% | 84% | 104% | 98%
Cc1cncc2cccc(S(=O)(=O)N3CCCN(C(=O)CN)C[C@H]3C)c12 | 87% | 73% | 43% |  | 74% | 24% | 91% | 72% |  |  | 82% |  | 94% | 99% | 86% |  | 62% | 99% |  | 98%
CCC(=O)Nc1ccc2ncnc(Nc3cccc(Br)c3)c2c1 | 95% | 84% | 90% | 92% | 90% | 96% | 83% | 82% | 77% | 108% | 94% | 89% | 68% | 82% | 89% | 88% | 78% | 101% | 93% | 109%

Source: ChEMBL document CHEMBL2218924, “A broad activity screen in support of a chemogenomic map for kinase signalling research and drug discovery” (Biochem J, 2013)
